Screening data from PubChem.
Vaccinia mCherry – inhibitors of vaccinia virus infection (mCherry reporter signal); Vaccinia virus mCherry reporter infection, fluorescence; Potency, µM (doses to about 36.5 µM), for inactives: top-dose activity change, negative = inhibition, hits mostly inhibitors; 310,000 compounds, 0.63% hits; AID 720579; calls by dose curve; tested in A549 cells; also: potency is read from the fitted curve at half-maximal effect; nearly all actives have a fitted effect of over 35% in size
Vaccinia Venus – inhibitors of vaccinia virus (Venus reporter); 330,000 compounds, 0.46% hits; Potency, µM (top dose mostly 36.5 µM), inactives show at the highest dose activity change, negative = inhibition, most hits filed as inhibitors; Vaccinia virus Venus reporter expression, fluorescence; calls by dose curve; tested in A549 cells; also: potency is read from the fitted curve at half-maximal effect; nearly all actives have a fitted effect of over 30% in size
HCV inh – blocks hepatitis C virus | 340,000 compounds, 3.4% hits | AID 651820 | Huh7.5.1 HCVcc-Cre infection, luciferase reporter, 44 h | Potency, µM (doses to about 41.8 µM), inactives show at the highest dose activity change, negative = inhibition, actives largely listed as inhibitors; active = well fitted inhibition curve with a large enough effect; inconclusive = small, poorly fitted or top-dose-only effect, or another doubt; inactive = no such curve, though single readings can be large or run the other way; also: potency is read from the fitted curve at half-maximal effect
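Whole-lifecycle infectious HCVcc-Cre system; cells 1,000/well, compound then virus (~0.5 moi) added 4 h after plating, 44 h culture. Luciferase read 15 sec following 15 min substrate incubation, room temp.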
Lassa entry inh – blocks Lassa virus binding to or entry into cells. Lassa virus pseudotype entry inhibition, cell reporter. Potency, µM (series often up to 37.9 µM), inactives show at the top dose activity change, negative = inhibition, hits mostly inhibitors. 300,000 compounds, 1.2% hits; calls by dose curve; tested in HEK293 cells; also: potency is read from the fitted curve at half-maximal effect; nearly all actives have a fitted effect of over 50% in size
Marburg entry inh – inhibitors of Marburg virus binding or cell entry. Marburg virus pseudotyped entry inhibition, cell reporter. Potency, µM (series often up to 37.8 µM), inactives show top-dose activity change, negative = inhibition, actives largely listed as inhibitors. 300,000 compounds, 1.8% hits; calls by dose curve; tested in HEK293 cells; also: potency is read from the fitted curve at half-maximal effect
HCMV inh – blocks human cytomegalovirus replication. AID 1259415. activity change, negative = inhibition, % at 57.5 µM. HFF cells, HCMV-luciferase reporter, 72 h; active compounds read low. 410,000 compounds, 4.5% hits; in the data active = activity change below about -60%; inconclusive = no clear call, values can overlap the other calls; inactive = above about -39%
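After 16 h attachment at 37C, HFF cells received test compound and HCMV-luciferase (1 PFU/cell); reporter luminescence read 72 h later, data normalized against buffer-only and known inhibitor Salinomycin.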
The depositor's hits bear a star; i = inactive; ? = inconclusive; . = no result shown; [ ] = remark or other dose. The list is not random: actives were taken first. Their share in the collection is about 7.8%. % is scaled to controls: 0 for no effect and ±100 for the full control effect.

SMILES	Vaccinia mCherry	Vaccinia Venus	HCV inh	Lassa entry inh	Marburg entry inh	HCMV inh
CCOC(=O)C1=CCN(S(=O)(=O)c2ccccc2C)C1c1ccc(Cl)cc1 (stereo not drawn)	33%	7%	.	.	.	?
COc1cccc(C2C(C(=O)Nc3cccnc3)=C(C)Nc3nnnn32)c1OC (stereo not drawn)	.	.	-5%	-20%	?	-69*
COC1(OC)C=CC(=O)C=C1NC(=O)c1ccccc1OC(C)=O	.	.	.	.	.	-78*
O=C(/C=C/NNC(=O)c1cccc(Br)c1)c1cccc(Br)c1	i	-13%	?	-10%	-23%	27
O=C(Nc1ccc(Cl)cc1)C1CCCCN1S(=O)(=O)c1ccccc1 (stereo not drawn)	?	10µM*	?	-18%	?	-101*
CC1CC(C)CN(C(=O)CNC(=O)c2sc3ccccc3c2Cl)C1 (stereo not drawn)	.	.	8.9µM*	.	.	?
CCOc1ccc(S(=O)(=O)N(CC(=O)Nc2ccc(OC)c(Cl)c2)c2ccccc2)cc1	-15%	-14%	.	-9%[46.1 µM]	3%[46.1 µM]	-60*
Cc1ccc(/C=N/NC(=O)Cc2ccc(Cl)cc2)c(O)c1	22µM*	?	?	?	?	-30
Cc1ccccc1-n1c(SCc2csc(Nc3ccccc3)n2)nnc1-c1cccnc1	-3%	-26%	?	-18%	?	-14
CC(C)c1nn2c(=O)cc(COC(=O)c3ccccc3NC(=O)c3cccs3)nc2s1	i	-4%	.	10%[46.1 µM]	.	-24
CC(=O)c1ccc(OCc2cc(C(=O)N(C)Cc3nc4c(C)cccc4[nH]3)no2)cc1	i	-19%	-17%	-13%	19%	24
Cc1ccc(Cn2c(N)nc3ccccc32)cc1	-18%	-13%	10µM*	-16%[46.1 µM]	?	?
Cc1ccc(OCC(=O)N2CCN(c3nnc(-c4ccccc4)c4ccccc34)CC2)cc1	.	.	?	?	?	-83*
COc1ccc(F)cc1-c1cc(NC(C)=O)c2ncc(-c3cccc(C(F)(F)F)c3)n2c1	-11%	-6%	.	.	.	-22
COc1ccccc1NC(=O)Cn1c(=O)n(-c2cccc(C)c2)c(=O)c2c1c1cc(C)ccc1n2C	0%	-13%	.	5%[46.1 µM]	.	116
COc1ccc(C(=O)Nn2c(SCC(=O)N3CCC(C)CC3)nc3ccccc3c2=O)cc1	.	.	-5%	8.2µM*	1.6µM*	-62*
O=c1ccn([C@@H]2O[C@H](COP(=O)(O)O)[C@@H](O)[C@H]2O)c(=O)[nH]1	i	-12%	.	.	.	.
COc1cccc(CNC(=O)Cc2ccc(-n3c(=O)[nH]c4ccccc4c3=O)cc2)c1	-26%	-20%	-6%	?	?	-97*
COc1cccc(CNC(=O)C(Cc2ccccc2)NS(=O)(=O)c2ccc3c(c2)oc(=O)n3C)c1 (stereo not drawn)	-9%	5%	.	1%[46.1 µM]	16%[46.1 µM]	6
COC(=O)c1c(OCCN2CCCCC2)cc(=O)n2c1CCN(Cc1cccc3nccnc13)CC2	i	-15%	.	.	.	.
Brc1cnc(N2CCCC2)nc1N1CCOCC1	.	.	22µM*	0%	-17%	34
CS(=O)(=O)N(CC(=O)NCCc1ccccc1)c1cc(C(F)(F)F)ccc1Cl	i	-16%	.	-11%[46.1 µM]	-2%[46.1 µM]	5
O=c1[nH]c(=O)n([C@@H]2O[C@H](CO)[C@@H](O)[C@H]2O)cc1F	1.1µM*	?	.	.	.	.
CCN(CC)CCOC(=O)c1ccc(NC(=O)c2nn(-c3ccc(C)cc3)c(=O)c3c2c2ccccc2n3C)cc1	5.6µM*	5µM*	.	-6%[46.1 µM]	?	-100*
CCN(CCNCC(O)COc1ccccc1C(C)C)c1cccc(C)c1 (stereo not drawn)	?	?	13µM*	-16%	?	14
